Tcruzi prolif = T. cruzi intracellular proliferation inhibitors, primary screen, cell-based, beta-gal Tulahuen parasites, NIH3T3 host, luminescence; inhibition, % at 8.34 µM; hit rate 5.9% among 77,000; T. cruzi beta-gal in NIH3T3, GalScreen luminescence, 90 h;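 active = mean inhibition above about 93%, with at least 55% of replicates each passing it, limit read from the data, passing the limit was not always enough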
C diff HTS = C. difficile growth inhibitors, primary screen, HTS; Clostridium difficile clinical isolate growth, OD600, 24 h; hits give low values; growth activity, negative = inhibition, % at 16 µg/mL (by protocol); hit rate 0.25% among 86,000; AID 1259249, 2017;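 active = mean growth activity at or below -80% and every replicate also at or below -80%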;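 also: 0% = DMSO wells and -100% = levofloxacin 16 µg/mL wells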
Pf Dd2 growth = P. falciparum Dd2 growth inhibitors, primary screen, SYBR Green fluorescence, single dose replicates. 72 h; hits give low values. activity change, % at 10 µM. hit rate 2.3% among 94,000. AID 1159554, 2015; in the data active = activity change below about -80%
The depositor's hits bear a star; . = no result given. In the library only some 6.7% were active in any assay of this set; here they are far more common.

SMILES	Tcruzi prolif	C diff HTS	Pf Dd2 growth
C[C@@H]1CN([C@@H](C)CO)C(=O)c2cc(NC(=O)c3ccccc3)ccc2O[C@@H](C)CCCCO[C@H]1CN(C)S(=O)(=O)c1ccc(Cl)cc1	64.6	2.9	-84.4*
CCCN1[C@@H]2Cn3c(ccc(-c4ccncc4)c3=O)[C@H]1[C@@H](C(=O)NCCc1cn(C)cn1)[C@@H]2CO	82.5	2.9	12.1
C[C@@H]1CN([C@@H](C)CO)C(=O)Cc2cc(NC(=O)Nc3ccccc3)ccc2O[C@@H]1CN(C)Cc1ccncc1	56.6	.	-24.4
C[C@@H]1CN([C@@H](C)CO)C(=O)Cc2cc(NS(C)(=O)=O)ccc2O[C@@H]1CN(C)C(=O)Nc1ccc(F)cc1	12.6	5.8	8.8
C[C@H](C(=O)N(C)C[C@H]1OCc2ccccc2-c2c(n(C)c3ccccc23)C(=O)N([C@@H](C)CO)C[C@H]1C)c1ccccc1	.	0.4	-78.4
C[C@@H]1CN([C@@H](C)CO)C(=O)c2cccc(NC(=O)CCCCCC(=O)Nc3ccccc3N)c2O[C@H]1CN(C)CC1CC1	.	-2.5	-84.7*
C[C@@H]1CN([C@H](C)CO)S(=O)(=O)c2ccc(-c3ccc(F)cc3)cc2O[C@@H]1CN(C)Cc1cccc(F)c1	74.2	28.6	-8.3
C[C@@H]1CN([C@@H](C)CO)C(=O)c2cc(NS(=O)(=O)c3ccccc3)ccc2O[C@@H](C)CCCCO[C@@H]1CN(C)S(=O)(=O)c1ccc(Cl)cc1	.	4.0	-85.1*
C[C@@H]1CCCCO[C@H](CN(C)C(=O)Cc2ccccc2)[C@@H](C)CN([C@@H](C)CO)C(=O)c2cc(NC(=O)Nc3ccc(C(F)(F)F)cc3)ccc2O1	69.5	-4.0	-87.0*
O=C(C[C@@H]1C=C[C@H](NC(=O)C2CC2)[C@H](CO)O1)NCCCN1CCOCC1	.	2.0	-20.6
COc1ccccc1-c1ccc([C@@H]2[C@@H]3CN(S(=O)(=O)c4ccc(-c5ccccc5)cc4)C[C@H]2N3)cc1	.	5.7	-89.2*
C[C@@H]1CN([C@H](C)CO)S(=O)(=O)c2ccc(C3=CCCCC3)cc2O[C@@H]1CN(C)C(=O)Cc1ccccc1	102.5	9.0	-6.9
c1cncc(-c2ccc(C3[C@H]4CNC[C@@H]3N4CC3CCCCC3)cc2)c1 (stereo partly drawn)	.	20.7	-54.4
C[C@H](CO)N1C[C@H](C)[C@@H](CN(C)Cc2ccc(Oc3ccccc3)cc2)Oc2ccc(NC(=O)Nc3ccc(F)cc3)cc2CC1=O	56.0	63.0	-82.1*
COc1ccc(S(=O)(=O)Nc2ccc3c(c2)C(=O)N([C@H](C)CO)C[C@@H](C)[C@@H](CN(C)C(=O)NC2CCCCC2)OCCCC[C@@H](C)O3)cc1	76.2	3.7	-86.4*
OC[C@@H]1[C@H](c2ccc(-c3ccc(F)cc3)cc2)[C@H]2CN(CCC(F)(F)F)CCCCN12	75.1	38.3	-74.6
CC=Cc1ccc2n(c1=O)C[C@@H]1[C@@H](CO)[C@H](C(=O)NCc3ccc(F)cc3)[C@H]2N1CCC (mixture of isomers)	-2.0	-1.2	.
CCCNC(=O)[C@@H]1[C@@H](CO)[C@@H]2Cn3c(ccc(-c4ccc(F)cc4)c3=O)[C@@H]2N1CCC	21.4	1.1	.
O=C(Nc1cc(F)ccc1F)N1CCCCN2[C@H](C1)[C@@H](c1ccc(-c3ccncc3)cc1)[C@@H]2CO	93.9	-0.5	-13.6
C[C@@H]1CCCCO[C@H](CN(C)C(=O)Nc2ccc(C(F)(F)F)cc2)[C@@H](C)CN([C@H](C)CO)C(=O)c2cc(NC(=O)Cc3ccccc3)ccc2O1	88.5	0.6	-87.7*
COc1cccc(-c2ccc3c(c2)[C@H]2[C@H](CCN2C(=O)C2CCCC2)[C@H](CO)N3)c1	.	2.9	-79.5
C[C@H]1CN([C@@H](C)CO)C(=O)c2c(c3ccccc3n2C)-c2ccccc2CO[C@H]1CN(C)Cc1ccc(Oc2ccccc2)cc1	.	1.9	-83.5*
COc1ccc2c3c(n(C)c2c1)[C@H](CO)NCC31CCN(Cc2cc(-c3ccccc3)on2)CC1	.	-7.3	-91.2*
CO[C@@H]1CN(C)C(=O)c2cc(NC(=O)c3cnccn3)ccc2OC[C@@H](C)N(CCC(F)(F)F)C[C@H]1C	15.6	-1.3	11.8
CO[C@@H]1CC[C@H]2CCN(C)C(=O)[C@H](C)[C@H](OC)CN(C)C(=O)c3cc(C#N)ccc3OC[C@H]1O2	-86.8	.	27.4
SMILES	Tcruzi prolif	C diff HTS	Pf Dd2 growth
O=C(C[C@@H]1CC[C@@H]2[C@H](COC[C@H](O)CN2C(=O)C2CCOCC2)O1)NCc1ccncc1	-1.9	-2.4	-3.2
C[C@@H]1CN([C@@H](C)CO)C(=O)c2cccc(NC(=O)NC3CCCCC3)c2O[C@@H]1CN(C)Cc1ccc(Cl)c(Cl)c1	39.8	3.3	-10.3
C[C@@H]1CN([C@H](C)CO)C(=O)c2cccc(NC(=O)c3nc4ccccc4s3)c2O[C@@H]1CN(C)Cc1ccc(C(=O)O)cc1	31.3	-1.1	-33.2
C[C@H](CO)N1C[C@H](C)[C@@H](CN(C)C(=O)N[C@H](C)c2ccccc2)OCc2ccccc2-c2c(n(C)c3ccccc23)C1=O	71.4	11.9	-81.6*
O=C(c1cnccn1)N1CC(=O)N2[C@@H](CO)[C@@H](c3ccc(C#CCc4ccccc4)cc3)[C@@H]2C1	.	-10.3	-82.9*
C[C@@H]1CN([C@@H](C)CO)C(=O)c2cccc(NS(C)(=O)=O)c2O[C@H]1CN(C)Cc1ccncc1	-1.6	1.2	27.5
O=C(c1ccc2c(c1)OCO2)N1CC[C@@H]2[C@@H](CO)Nc3ccc(-c4ccccc4)cc3[C@@H]21	94.3	-18.6	-60.7
Cc1cccc(S(=O)(=O)N2C[C@@H]3N[C@H](C2)C3c2ccc(-c3cncnc3)cc2)c1 (stereo partly drawn)	.	-3.2	-28.0
C[C@H](CO)N1C[C@H](C)[C@@H](CN(C)CC2CCCCC2)Oc2c(NC(=O)CCCCCC(=O)Nc3ccccc3N)cccc2C1=O	.	4.7	-87.7*
CCC(=O)N1[C@H](CO)[C@H](c2ccc(-c3ccc(F)cc3)cc2)[C@H]1CNC(C)=O	29.1	-8.9	6.9
N#C[C@@H]1[C@H](c2ccc(C3=CCCC3)cc2)[C@H](CO)N1C(=O)C1CC1	94.8	-7.4	5.0
CN(C)CC(=O)N1[C@H](C#N)[C@@H](c2ccc(C#CC3CC3)cc2)[C@@H]1CO	83.9	3.4	4.1
C[C@H]1CCCCO[C@@H](CN(C)C(=O)Nc2ccc(F)cc2)[C@@H](C)CN([C@@H](C)CO)C(=O)c2cc(NC(=O)c3ccncc3)ccc2O1	63.7	0.5	-15.1
CO[C@@H]1CN(C)C(=O)c2ccc(NC(=O)c3nc4ccccc4s3)cc2OC[C@H](C)N(Cc2ccncc2)C[C@H]1C	.	.	-61.2

Compound activity (PubChem BioAssay)
